Laboratory results taken from PubChem BioAssay AID1259343 (VanderVen Lab, College of Veterinary Medicine, Cornell …, 2017).
The campaign covered roughly 6,200 compounds. About 2,900 (47%) were called active. The set was probably picked from earlier hits. Some of the results follow. A number with no mark means an inactive call. Cut-off read from the data, not from the text of the source: active = inhibition above about 50%; inactive = the rest.

assay: Mycobacterium tuberculosis growth inhibition, primary screen (AID 1259343); conditions: inhibition: at 10 µM, active compounds read high; outcome: 10 uM

Question: For O=C(Nc1ccc(-c2ccco2)cc1)C1CCCN(C(=O)CCc2cccs2)C1 (stereo not drawn), which inhibition is on record?
Answer: inactive

Question: Which inhibition does the source give for Clc1ccc2nc(NN=Cc3ccccn3)nc(-c3ccccc3)c2c1 here?
Answer: 92.1% (active)

Question: Which inhibition does the source give for Cc1ccccc1CC1(CO)CCCN(C(=O)CCC(F)(F)F)C1 (stereo not drawn) here?
Answer: 29.1%

Question: For CC(C)C(C)CNC(=O)N1CCN(c2ccc(Cl)cn2)CC1 (stereo not drawn), which inhibition is on record?
Answer: 63.1% (active)

Question: For COc1cccc(CN(C)C(=O)c2cc3ccccc3o2)c1OC, which inhibition is on record?
Answer: 39.1%

Question: With COc1ccc(CNC(=O)c2ccc(Br)cn2)cc1 as the compound, how does the inhibition read?
Answer: 14.4%

Question: With Cc1cc2c(F)ccc(C)c2nc1N1CCC(O)(C(=O)O)CC1 as the compound, how does the inhibition read?
Answer: 86% (active)

Question: Which inhibition does the source give for COc1ccc(C(=O)c2ccccc2)c(O)c1O here?
Answer: 68.3% (active)

Question: With CCN=c1scc(-c2ccc(C)c(C)c2)n1N=Cc1ccc2c(c1)OCCO2 as the compound, how does the inhibition read?
Answer: 70.5% (active)

Question: For c1ccc(CCNCCCOc2cccc3ccccc23)cc1, which inhibition is on record?
Answer: 58% (active)

Question: For CCCCCNC(=O)c1sc2[nH]c(=S)[nH]c(=O)c2c1C, which inhibition is on record?
Answer: 36.1%

Question: Which inhibition does the source give for CCn1cc(NC(=O)c2cc3ccc(C(C)(C)C)cc3[nH]2)ccc1=O here?
Answer: -0.51%

Question: For CCOC(=O)C1(CCOc2ccccc2)CCN(Cc2nc(C(C)C)cs2)CC1, which inhibition is on record?
Answer: inactive

Question: Which inhibition does the source give for Cc1ccccc1-c1cnnc(NCCCn2ccc3ccccc32)n1 here?
Answer: 32.6%

Question: For CCn1nc(NC(C)=O)c2cc3ccc(C)cc3nc21, which inhibition is on record?
Answer: -33.9%

Question: With Cc1cc(NC(=O)CNC(c2ccccn2)C(C)C)ccc1Cl (stereo not drawn) as the compound, how does the inhibition read?
Answer: 79.4% (active)

Question: Which inhibition does the source give for CC(C)(C)c1ccc(C(O)c2ncc(-c3ccccc3)[nH]2)cc1 (stereo not drawn) here?
Answer: 13.8%

Question: For COCC(=O)Nc1cccc(-c2ccc3c(c2)OCCO3)c1, which inhibition is on record?
Answer: 63.2% (active)

Question: Which inhibition does the source give for Cc1ccccc1N1CCN(Cc2cc(C#CCO)cs2)C(C)C1 (stereo not drawn) here?
Answer: -56.2%

Question: With CCN1CCN(c2cc3c(cc2F)c(=O)c(C(=O)O)cn3C2CC2)CC1 as the compound, how does the inhibition read?
Answer: 99.3% (active)

Question: Which inhibition does the source give for OCC1(Cc2cccc(C(F)(F)F)c2)CCN(c2ccc3ccccc3n2)CC1 here?
Answer: 22.1%

Question: For CC(C)CCCC(C)Nc1ncnc2sccc12 (stereo not drawn), which inhibition is on record?
Answer: 60.5% (active)

Question: With CC(NC(=O)c1cc(Cl)ccc1NS(C)(=O)=O)c1ccc2c(c1)OCO2 (stereo not drawn) as the compound, how does the inhibition read?
Answer: 7.73%

Question: For CC(=O)N(C)c1ccc(NC(C)c2ccc(F)c(F)c2)cc1 (stereo not drawn), which inhibition is on record?
Answer: 20%

Question: Which inhibition does the source give for O=C(CCCc1ccc(Cl)cc1)N1CCCC(CO)(Cc2ccc(F)cc2F)C1 (stereo not drawn) here?
Answer: 18.9%

Question: With Cc1ccc(CN(C)CC(=O)Nc2cc(Cl)ccc2C#N)cc1 as the compound, how does the inhibition read?
Answer: -19.5%

Question: With CCN1CCc2c(sc3nc(C4CCCCC4)nc(N4CCNCC4)c23)C1 as the compound, how does the inhibition read?
Answer: 50.1% (active)

Question: For CCCc1sc(C(=O)Nc2nccs2)cc1CC, which inhibition is on record?
Answer: 80.5% (active)

Question: With O=[N+]([O-])c1ccc2[nH]c(O)c(N=Nc3cccc(C(F)(F)F)c3)c2c1 as the compound, how does the inhibition read?
Answer: -6.56%

Question: For COC(=O)c1ccc(NC(=O)Cc2cc(-c3cc4ccccc4o3)on2)cc1, which inhibition is on record?
Answer: 84% (active)

Question: For Nc1ccc2oc(CCc3ccccc3)nc2c1, which inhibition is on record?
Answer: 33%

Question: Which inhibition does the source give for c1nc(NC2CC3CC2C2CCCC32)c2sccc2n1 (stereo not drawn) here?
Answer: 30.1%

Question: Which inhibition does the source give for O=S(=O)(Nc1cccc(F)c1)c1cc(Br)ccc1Br here?
Answer: 29.6%

Question: Which inhibition does the source give for C/C(=C\c1ccccc1)C1Nc2ccccc2C(=O)N1C (stereo not drawn) here?
Answer: 48.1%

Question: For CC(=O)Oc1ccc2c(=O)c(Oc3ccc(F)cc3)c(C(F)(F)F)oc2c1, which inhibition is on record?
Answer: 18.9%

Question: For O=C(CC1CCCC1)N1CC=C(c2ccc(O)cc2)CC1, which inhibition is on record?
Answer: 41%

Question: With O=C(CSc1nnnn1-c1ccccc1)NNC(=O)c1ccc(O)cc1O as the compound, how does the inhibition read?
Answer: 11.6%

Question: Which inhibition does the source give for Cc1ccccc1C1CCCN(C(=O)c2cc(COc3cccc4cnccc34)on2)C1 (stereo not drawn) here?
Answer: 46.4%

Question: With Cc1cc(NC(=O)CNCCN2CCCOC2=O)ccc1Cl as the compound, how does the inhibition read?
Answer: 77.5% (active)

Question: For N#Cc1c(F)cccc1Oc1ccc(C(=O)O)cc1, which inhibition is on record?
Answer: 39.2%

Question: Which inhibition does the source give for Cc1ccc(C2CC2C(=O)Nc2nc(C)c(SCC#N)s2)s1 (stereo not drawn) here?
Answer: 39.7%

Question: Which inhibition does the source give for c1cn(-c2ccc(Oc3ccc4c(C5CC5)noc4n3)cc2)cn1 here?
Answer: 33.5%

Question: For CC(CCc1ccccc1)NC(=O)c1cc(Cl)ccn1 (stereo not drawn), which inhibition is on record?
Answer: 43.1%

Question: Which inhibition does the source give for Cc1ccc(-n2cc(CN(C)Cc3cccnc3)c(-c3ccc(F)cc3)n2)cc1 here?
Answer: 46.4%

Question: For O=C(Cc1cnn(-c2ccccc2)c1)NCC1CCCCC1, which inhibition is on record?
Answer: 45%

Question: For NC(=O)C1(N2CCCCC2)CCN(c2nc(-c3ccc(Cl)cc3Cl)cs2)CC1, which inhibition is on record?
Answer: -20.2%

Question: Which inhibition does the source give for CCN1CCc2c(sc(NC(=O)C(C)(C)C)c2-c2nc3ccccc3s2)C1 here?
Answer: 100% (active)

Question: With CCCCC1CCC(C(=O)Nc2noc3ncccc23)CC1 (stereo not drawn) as the compound, how does the inhibition read?
Answer: 99.3% (active)

Question: With O=C1CC(=O)N2C(c3ccccc3)=CSC2(OCCS)N1 (stereo not drawn) as the compound, how does the inhibition read?
Answer: -5.38%

Question: For CCCCN(C)C1=CC2=CC(=C(C#N)C#N)CCC2CC1 (stereo not drawn), which inhibition is on record?
Answer: 45.5%

Question: For O=C(NN=Cc1ccc(O)cc1)c1cc(-c2ccc(Cl)cc2Cl)n[nH]1, which inhibition is on record?
Answer: 85.8% (active)

Question: For CNc1snc(C)c1C(=O)OCc1ccc(-n2cccn2)cc1, which inhibition is on record?
Answer: 50.2% (active)

Question: For C=CCNC(=O)N(Cc1ccccn1)c1ccc(Oc2cccc(F)c2)nc1, which inhibition is on record?
Answer: 39.1%

Question: With O=C1N=c2ccccc2=C1N=Nc1nc(O)c(-c2c(O)[nH]c3ccccc23)s1 as the compound, how does the inhibition read?
Answer: -14%

Question: For CN(C)C(=O)n1nnnc1Cc1ccc(-c2ccccc2)cc1, which inhibition is on record?
Answer: 39.2%

Question: Which inhibition does the source give for COc1ccc(OCCOc2ccc(Cl)c(C)c2)cc1 here?
Answer: 80.7% (active)

Question: With Cc1csc(NC(=O)c2ccc(COc3cccc4c3OC(C)(C)C4)cc2)n1 as the compound, how does the inhibition read?
Answer: 92.8% (active)

Question: Which inhibition does the source give for CCCCc1nnc(NC(=O)N2CCc3ccccc3C2)s1 here?
Answer: 33.5%

Question: Which inhibition does the source give for O=c1[nH]c(=S)ccn1-c1nc(-c2ccccc2)sc1-c1ccccc1 here?
Answer: 21.2%

Question: With Clc1ccccc1CSCc1csc(Cc2ccc3c(c2)OCO3)n1 as the compound, how does the inhibition read?
Answer: 11.8%

Question: For O=C(CCc1ccc(O)cc1)N1CCOC(c2ccc(Cl)cc2)C1 (stereo not drawn), which inhibition is on record?
Answer: 19.6%

Question: With Cc1cc(OCCCn2cnc3ccccc32)ccc1[N+](=O)[O-] as the compound, how does the inhibition read?
Answer: 61.1% (active)

Question: With Oc1ccc(N=Nc2ccc3c(c2)OCO3)c2ccccc12 as the compound, how does the inhibition read?
Answer: -28.6%

Question: For Clc1ccc(N=C2SCC3CCCCN23)cc1 (stereo not drawn), which inhibition is on record?
Answer: -1.03%

Question: For CN(Cc1cnn(-c2ccc(F)cc2)c1)Cc1nc(CC2CC2)no1, which inhibition is on record?
Answer: 23%

Question: Which inhibition does the source give for O=C1c2sc3nnc(-c4ccccc4)c(=O)n3c2C(=O)N1c1cccc(Cl)c1Cl here?
Answer: 90.4% (active)

Question: With CC(=O)Nc1sc2c(c1-c1nc3ccccc3s1)CCN(C(C)C)C2 as the compound, how does the inhibition read?
Answer: 68.3% (active)

Question: Which inhibition does the source give for CC(C(=O)Nc1ccc(C23CC4CC(CC(C4)C2)C3)cc1)n1cncn1 (stereo not drawn) here?
Answer: 95.9% (active)

Question: With Clc1cccc(COc2ccc3c(C4CC4)noc3n2)c1 as the compound, how does the inhibition read?
Answer: 76.8% (active)

Question: Which inhibition does the source give for c1ccc(-c2nnc(CSc3nnc(-c4ccccc4)o3)o2)cc1 here?
Answer: 101% (active)

Question: With Cc1ccc(C2(O)CCN(c3noc(-c4ccccc4)n3)CC2)nc1 as the compound, how does the inhibition read?
Answer: 16.2%

Question: With COc1cccc(Nc2nccc3c2cc(-c2ccc(N(C)C)cc2)n3C)c1 as the compound, how does the inhibition read?
Answer: 81.2% (active)

Question: With c1ccc(C(Cn2cncn2)NCc2cccs2)cc1 (stereo not drawn) as the compound, how does the inhibition read?
Answer: -11.6%

Question: With COc1cc(C)c2c(=O)cc(-c3ccccc3)oc2c1 as the compound, how does the inhibition read?
Answer: 47.7%

Question: For Cc1ccc(OCc2cc(C(=O)N(C)CC3Cc4ccccc4O3)no2)cn1 (stereo not drawn), which inhibition is on record?
Answer: inactive

Question: For CCC(=NNC(=O)c1ccc(F)cc1)c1cc(Cl)cc(Cl)c1O, which inhibition is on record?
Answer: 53.1% (active)

Question: With Clc1ccc2nnc(-c3ccc(Br)cc3)n2n1 as the compound, how does the inhibition read?
Answer: 68.1% (active)

Question: With CC1Cc2cc(-c3cc(CO)no3)ccc2O1 (stereo not drawn) as the compound, how does the inhibition read?
Answer: -11.9%

Question: Which inhibition does the source give for CC(C)c1cc(=O)[nH]c(-n2nc(-c3cccs3)cc2NC(=O)Cc2ccc(F)cc2)n1 here?
Answer: 6.65%

Question: With Cc1csc(C(C#N)=Cc2cccc(O)c2)n1 as the compound, how does the inhibition read?
Answer: 88.7% (active)

Question: For COCCCn1c(-c2ccccc2)nc2oc3cc(OC)ccc3c(=O)c2c1=O, which inhibition is on record?
Answer: -18.5%

Question: For CC(C)C(=O)Nc1ccc(OCC(F)(F)F)c(C#N)c1, which inhibition is on record?
Answer: -16.8%

Question: Which inhibition does the source give for Cc1cc(C)nc(NN=Cc2cc(Br)cc(Br)c2O)n1 here?
Answer: 102% (active)

Question: With Cc1ccc(CC(=O)Nc2ccccc2OC2CCCC2)s1 as the compound, how does the inhibition read?
Answer: 10.8%

Question: For N=C1C=CC(=C(c2cccc(N)c2)c2cccc(N)c2)C=C1, which inhibition is on record?
Answer: 68.4% (active)

Question: With Cn1nnc2c(Nc3ccc(OC(F)F)cc3)ncnc21 as the compound, how does the inhibition read?
Answer: 72% (active)

Question: Which inhibition does the source give for CCCCc1ccc(C(=O)O)nc1 here?
Answer: 40.9%

Question: Which inhibition does the source give for CCN(CC)P(=S)(C=C1N(C)c2ccccc2C1(C)C)CC (stereo not drawn) here?
Answer: 87.2% (active)

Question: For Cc1ccc(OCc2nc(CC(=O)N(C)CC3CCCCC3)cs2)cc1, which inhibition is on record?
Answer: 79.4% (active)

Question: Which inhibition does the source give for O=C(O)c1cnc(Nc2ccc(F)c(F)c2)c(Cl)c1 here?
Answer: 30.5%

Question: For O=C(NCCNc1cccc(C(F)(F)F)n1)c1ccc(O)cc1, which inhibition is on record?
Answer: 73.2% (active)

Question: For Cc1nc2scc(-c3cccs3)c2c(=S)[nH]1, which inhibition is on record?
Answer: 85.4% (active)

Question: With Cc1cc(C(=O)N2CCC(C(=O)Nc3ccc(Oc4ccccc4F)cc3)CC2)c(C)o1 as the compound, how does the inhibition read?
Answer: inactive

Question: For Cc1ccc(-c2c(C)nn3c(NCc4cccnc4)cc(C)nc23)cc1, which inhibition is on record?
Answer: 30.6%

Question: With CC(NC(=O)CCl)c1cccc2ccccc12 (stereo not drawn) as the compound, how does the inhibition read?
Answer: 86.2% (active)

Question: Which inhibition does the source give for CCNC(=O)NC(=O)CSc1nnc(Nc2ccc(CC)cc2)s1 here?
Answer: 66.4% (active)

Question: With O=[N+]([O-])c1cnc(Nc2cccc(O)c2)c([N+](=O)[O-])c1 as the compound, how does the inhibition read?
Answer: 75.9% (active)

Question: For CC1(CCc2ccccc2)CCN(c2cn[nH]c(=O)c2Cl)C1 (stereo not drawn), which inhibition is on record?
Answer: 71.2% (active)
